Assay results: PubChem BioAssay AID504843 (Broad Institute, 2011)
Screen size: about 1,200 compounds; about 360 (30%) were called active. The rule behind the calls is not given here. These entries were drawn from the full list. Entries with a potency or affinity are not part of this list.

Test: bacterial growth inhibition, dose response, counter-screen, BacTiter-Glo luminescence, cherry-picked samples (AID 504843);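 note: growth measured after 8 h incubation at 30 °C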
Settings: BacTiter-Glo ATP luminescence; series mostly up to 15 µM

| SMILES | outcome |
| --- | --- |
| CCc1ccc(C(C(=O)NC2CCCC2)N(CCOC)C(=O)CCC(=O)Nc2cc(C)on2)cc1 (stereo not drawn) | inactive |
| CCCCCCCCCCCCN1[C@@H](CC(=O)O)c2cc(C(F)(F)F)ccc2S1(=O)=O | inactive |
| O=C(NCCCN1CCOCC1)c1cc2cc(Br)ccc2oc1=O | inactive |
| Cc1c(OCC(=O)NCCCN2CCOCC2)ccc2c1oc(=O)c1ccccc12 | inactive |
| COc1cccc(C2CC(c3cccc(OC)c3)n3nc(N)nc3N2)c1 (stereo not drawn) | inactive |
| Cc1ccc(NC(=O)C(c2ccc(Cl)cc2)N2CCCCC2)cc1 (stereo not drawn) | inactive |
| CC(=O)c1ccc(NC(=S)NC(C)c2ccc(Cl)cc2Cl)cc1 (stereo not drawn) | inactive |
| CCc1ncc(C)nc1CC | inactive |
| CN1CCN(C(=S)c2cn(Cc3ccc(Br)cc3)c3ccccc23)CC1 | inactive |
| Cc1nn(-c2ccccc2)c(Cl)c1/C=N/NC(=O)c1ccn[nH]1 | inactive |
| Cc1nn(-c2ccccc2)c(Cl)c1/C=C(\CC(=O)O)c1nc2ccccc2s1 | inactive |
| COc1ccc(C(=O)NCC(=O)N/N=C/C(C)=C/c2ccco2)cc1OC | inactive |
| N/C(=N\OS(=O)(=O)c1ccccc1)c1cccnc1 | inactive |
| CC(Sc1nc2ccccc2c(=O)n1C)C(=O)NC1CCCCC1C (stereo not drawn) | inactive |
| O=C(NCc1cccs1)c1cccnc1C(=O)O | inactive |
| CCOCCCNS(=O)(=O)c1ccc(Br)cc1 | inactive |
| O=C1OCCN1C(=O)[C@H]1[C@H](c2ccc(Cl)cc2)C(c2ccccc2)=NN1c1ccccc1 | inactive |
| COc1ccc(N2CCN(C(=O)C3CCCN(S(=O)(=O)c4cccc5cccnc45)C3)CC2)cc1 (stereo not drawn) | inactive |
| O=C(Nc1ccc2c(c1)OCCO2)N1CCN(c2ccc(F)cc2)CC1 | inactive |
| COc1ccc(Cn2nnnc2C(c2cc3ccc(OC)cc3[nH]c2=O)N2CCC(C)CC2)cc1 (stereo not drawn) | inactive |
| CCS(=O)(=O)c1ccc(NC(=O)c2ccccc2Cl)c(O)c1 | inactive |
| Cc1ccc(S(=O)(=O)N(CC(=O)Nc2ccccc2-c2ccccc2)c2ccc(C)cc2C)cc1 | inactive |

| SMILES | outcome |
| --- | --- |
| CCn1c(CCn2c3ccccc3c3ccccc32)n[nH]c1=S | inactive |
| CC(=O)NC(Cc1ccc(F)c(F)c1)C(=O)NC1CCN(c2c(Cc3ccccc3)c(C)nc3ncnn23)CC1 (stereo not drawn) | inactive |
| O=C(Nc1cc(F)ccc1F)C1CCCN(c2ncnc3c2nc2n3CCCCC2)C1 (stereo not drawn) | inactive |
| CCN(CC)S(=O)(=O)c1ccc(NC(=O)Cc2cccs2)cc1 | inactive |
| Oc1ccc(/C=N/Nc2ccccc2)cc1 | inactive |
| COc1ccc(-c2cc(C(F)(F)F)c3c(n2)sc2c(O)cc(=O)[nH]c23)c(OC)c1 | inactive |
| CC(C)c1cccc(C(C)C)c1OC(=O)[C@H]1OC(C(C)(C)C)=C[C@@H]1c1ccccc1 | inactive |
| COC(=O)CN1C(=O)C(O)=C(C(C)=O)C1c1ccc([N+](=O)[O-])cc1 (stereo not drawn) | inactive |
| Cc1c(N2C(=O)c3cccc4cccc(c34)C2=O)c(=O)n(-c2ccccc2)n1C | inactive |
| CCCc1c(O)nc(SC2CC(=O)N(c3ccc(OC)cc3)C2=O)[nH]c1=O (stereo not drawn) | inactive |
| CC(C)CNC(=S)NC1CCCC1 | inactive |
| COc1cc(SC)ccc1C(=O)Nc1cc(C)ccn1 | inactive |
| COc1cc2cc(C(c3nnnn3Cc3ccc(F)cc3)N3CCCCCC3)c(=O)[nH]c2cc1OC (stereo not drawn) | inactive |
| O=S(=O)(NC1CCCC1)c1cc(F)ccc1F | inactive |
| O=C(O)C1CCCCN1S(=O)(=O)c1ccc(Cl)s1 (stereo not drawn) | inactive |
| Cc1cc(=O)oc2cc(OCC(=O)OCC(=O)N3CCc4ccccc43)ccc12 | inactive |
| CCc1nc2nc(C)c(NS(=O)(=O)c3ccc(Cl)s3)c(=O)n2[nH]1 | inactive |
| Cc1ccc(=O)n(-c2ccccc2)c1 | inactive |
| COc1ccc(Cc2nnc(NS(=O)(=O)c3ccc(Cl)cc3)s2)cc1OC | inactive |
| COc1ccc(Cl)cc1S(=O)(=O)Nc1noc2ccccc12 | inactive |
| CC(C)(CO)[C@@H](O)C(=O)NCCC(=O)O | inactive |
| COc1cc(C(=O)NCCOC(=O)c2cccc(N(C)C)c2)cc(OC)c1OC | inactive |

| SMILES | outcome |
| --- | --- |
| N#Cc1c(N)nc2c(c1-c1ccncc1)CCCCC2 | inactive |
| CN(Cc1ccccc1)C(=O)N1CCOCC1 | inactive |
| Cc1ccccc1-n1c(SCC(=O)N2CCOCC2)nc(O)c(Cc2ccccc2)c1=O | inactive |
| Cc1cc(C)n2nc(SC(C)C(=O)N3CC(C)OC(C)C3)nc2n1 (stereo not drawn) | inactive |
| COc1ccc(OC)c(NC(=O)c2cccnc2)c1 | inactive |
| CN1CCN(c2ccc(S(=O)(=O)N3CCCCC3)cc2NC(=O)c2cccc([N+](=O)[O-])c2)CC1 | inactive |
| O=C(O)c1ccc(N/N=C/c2ccc(-c3ccccc3)cc2)cc1 | inactive |
| Cc1ccnc(NS(=O)(=O)c2ccc(NS(=O)(=O)c3ccccc3)cc2)n1 | inactive |
| O=C(O)c1ccc(NS(=O)(=O)c2cc(C(=O)O)ccc2Br)cc1 | inactive |
| Brc1ccc(NC2=Nc3ccccc3CC2)cc1 | inactive |
| C[C@@H]1O[C@@H](Oc2c(-c3ccc(O)c(O)c3)oc3cc(O)cc(O)c3c2=O)[C@H](O)[C@H](O)[C@H]1O | inactive |
| C[C@H](NC(=O)c1nc[nH]c1C(=O)NCc1ccc(CNC(=O)OC(C)(C)C)cc1)c1ccccc1 | inactive |
| CC(C)(C)OC(=O)[C@H](Cc1ccccc1)NC(=O)c1nc[nH]c1C(=O)NC1CCN(C(=O)OC(C)(C)C)CC1 | inactive |
| O=C(CCc1ccccc1)N1CCN(Cc2ccc(F)cc2Cl)CC1 | inactive |
| Cn1cc(CN2CCC(CO)(CCCc3ccccc3)CC2)c(-c2ccccc2)n1 | inactive |
| CCCn1c(N)c(C(=O)CSc2nc(C)cs2)c(=O)n(C)c1=O | inactive |
| O=C(Nc1ccccc1OC(F)F)c1oc2ccccc2c1COc1ccccc1 | inactive |
| O=C(O)CC(NCc1ccco1)C(=O)OCCc1ccccc1 (stereo not drawn) | inactive |
| CC(/C=N/NC(=O)c1nnn(-c2nonc2N)c1C(C)C)=C\c1ccccc1 | inactive |
| CCn1c(SCC(=O)Nc2ccc(OC)cc2)nc2c1c(=O)n(C)c(=O)n2C | inactive |
| CN1CCN(CCC(=O)Nc2ccc(OCc3ccccc3)cc2)CC1 | inactive |
| CCOc1ccc(NC(C(=O)Nc2cccc(C(C)=O)c2)c2ccccc2)cc1 (stereo not drawn) | inactive |

| SMILES | outcome |
| --- | --- |
| CN(c1ccccc1C(=O)Nc1ccc(S(=O)(=O)N2CCOCC2)cc1)S(C)(=O)=O | inactive |
| CC(C)(C)NC(=O)NC(=O)CSc1ccc(S(=O)(=O)N2CCOCC2)cn1 | inactive |
| Cc1nc(SCc2nc3ccccc3[nH]2)c2oc3ccccc3c2n1 | inactive |
| O=c1/c(=C/c2ccc(O)c([N+](=O)[O-])c2)sc2nc3ccccc3n12 | inactive |
| COc1ccc([N+](=O)[O-])cc1/C=N/NC(=O)Cc1ccccc1 | inactive |
| CC(SCC(=O)Nc1ccc(F)cc1)c1nc2ccccc2c(=O)[nH]1 (stereo not drawn) | inactive |
| Cc1nc2c(=O)n(-c3cccc(C(F)(F)F)c3)nc(C)c2s1 | inactive |
| CCN1CCCC1CNCc1cccc(OC)c1OCc1ccc(F)cc1 (stereo not drawn) | inactive |
| CCN1CCCC1CNC(=O)C(=O)NC(C)C (stereo not drawn) | inactive |
| O=C(O)c1sccc1OCc1ccccc1 | inactive |
| CCOc1ccc(Br)cc1CNCCN1CCOCC1 | inactive |
| O=C(CCC1CCCCC1)NCCN1CCOCC1 | inactive |
| COc1ccc(N=Cc2nc(-c3ccccc3)oc2OC(=O)c2ccccc2)cc1 | inactive |
| CCNc1nc(OC)nc(Oc2ccc(=O)n(-c3ccccc3)n2)n1 | inactive |
| Clc1ccc(-c2csc(-c3cccnc3)n2)s1 | inactive |
| Nc1nc2ccc([N+](=O)[O-])c(N)c2s1 | inactive |
| CCSC(=O)NC12CC3CC(CC(C3)C1)C2 | inactive |
| O=C(O)c1ccccc1-c1nc2ccccc2c(=O)n1O | inactive |
| O=C(CSc1nc2ccccc2c(=O)n1CCCN1CCOCC1)Nc1ccc2c(c1)OCO2 | inactive |
| CN(C(=O)COC(=O)CNC(=O)C12CC3CC(CC(C3)C1)C2)C1CCS(=O)(=O)C1 (stereo not drawn) | inactive |
| N#CC1=C2SCC(O)(c3ccccc3)N2C(=O)CC1c1ccccc1F (stereo not drawn) | inactive |
| COc1cc2c(cc1OC)C(c1cccc(F)c1)CC(=O)N2 (stereo not drawn) | inactive |

| SMILES | outcome |
| --- | --- |
| COc1ccc(C2CC(=O)Nc3n[nH]c(-c4ccccc4)c32)cc1OC (stereo not drawn) | inactive |
| Cc1csc(N2CCCC2c2nc3cc(C(F)(F)F)ccc3n2CCOCCO)n1 (stereo not drawn) | inactive |
| CN1C2CCC1CC(NS(=O)(=O)c1cc(Cl)c(Cl)cc1Cl)C2 (stereo not drawn) | inactive |
| CC(C)(C)c1ccc(C(=O)O)c(C(=O)c2ccc(C(=O)O)cc2)c1 | inactive |
| CN(C)c1ccc(C(=O)n2nnc3ccccc32)cc1 | inactive |
| Nc1nnc(-c2cn(-c3ccccc3)nc2-c2ccc(Cl)cc2)o1 | inactive |
| Cc1cccc(CNC(=O)C2CCCN(c3nn4c(=O)cc(C)nc4s3)C2)c1 (stereo not drawn) | inactive |
| COc1ccc(CNC(=O)Cn2nnc(-c3ccc(NC(=O)C4CCCCC4)cc3)n2)cc1 | inactive |
| CCc1ccc(NS(=O)(=O)c2ccc3[nH]cc(C(=O)N4CCCCC4)c(=O)c3c2)cc1 | inactive |
| C/C(=N\NC(=O)c1cccc(O)c1)c1cccc(NC(=O)c2ccc(F)cc2)c1 | inactive |
| CCOC(=O)CNS(=O)(=O)Cc1ccccc1 | inactive |
| CC(=O)NCC(=O)OCC(=O)c1ccc(C)cc1 | inactive |
| CCCCCn1c(CNC(=O)c2cccs2)nc2ccccc21 | inactive |
| Cc1cccc(NC(=S)NC(C)CCc2ccccc2)c1 (stereo not drawn) | inactive |
| CCOC(=O)c1c2c3c(c(Cl)ccc3[nH]c1=O)C(=O)c1ccccc1-2 | inactive |
| CCc1ccccc1NC(=O)CSc1nnc(-c2ccco2)n1N | inactive |
| Cc1ccc(S(=O)(=O)Nc2ccnc(-c3cccnc3)n2)cc1 | inactive |
| Clc1ccccc1-c1ccc2ncnc(NCc3cccnc3)c2c1 | inactive |
| Cc1ccc(/C=N/NC(=O)c2ccc(Cn3cc([N+](=O)[O-])cn3)o2)cc1 | inactive |
| CC(C)(C)OC(=O)N[C@@H](Cc1ccccc1)[C@H](O)c1ccco1 | inactive |
